Measurements published in the supplement of paper PMC8728848.
Many of the other results were omitted from the sample, so the strongest signals are more common in it than they were.

Tests used:
Experiment in all cases: glycan array binding signal (z-score within array); higher = stronger binding
Conditions in all cases: glycan notation: IUPAC condensed, linker removed
[1] = target: GlcNAc(b1-4)GlcNAc(b1-4)GlcNAc(b1-4)GlcNAc(b1-4)GlcNAc
Method in brief: (§1)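 The binding signal is a Z-score computed within each array and averaged over linkers. Arrays of the same protein sequence at different concentrations or buffers were also averaged together. Data originate from 3228 arrays in the Consortium for Functional Glycomics database, kept only where the protein sequence was available.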

[2] = target: Kdn(a2-6)Gal(b1-4)GlcNAc
Method in brief: as §1

[3] = target: Man(a1-2)Man(a1-3)[Man(a1-6)]Man(a1-6)[Man(a1-2)Man(a1-3)]Man(b1-4)GlcNAc(b1-4)GlcNAc
Method in brief: as §1

[4] = target: Man(a1-3)[Man(a1-6)]Man(a1-6)[Man(a1-3)]Man
Method in brief: as §1

[5] = target: Neu5Ac(a2-3)Gal(b1-3)GalNAc(b1-4)[Neu5Ac(a2-3)]Gal(b1-4)Glc
Method in brief: as §1

[6] = target: Neu5Ac(a2-3)Gal(b1-3)GlcNAc(b1-2)Man
Method in brief: as §1

[7] = target: Neu5Ac(a2-3)Gal(b1-4)GlcNAc(b1-2)Man
Method in brief: as §1

[8] = target: Neu5Ac(a2-3)Gal(b1-4)GlcNAc(b1-2)Man(a1-3)[Neu5Ac(a2-3)Gal(b1-4)GlcNAc(b1-2)Man(a1-6)]Man(b1-4)GlcNAc(b1-4)[Fuc(a1-6)]GlcNAc
Method in brief: as §1

[9] = target: Neu5Ac(a2-3)Gal(b1-4)GlcNAc(b1-2)[Neu5Ac(a2-3)Gal(b1-4)GlcNAc(b1-4)]Man(a1-3)[GlcNAc(b1-4)][Neu5Ac(a2-3)Gal(b1-4)GlcNAc(b1-2)[Neu5Ac(a2-3)Gal(b1-4)GlcNAc(b1-6)]Man(a1-6)]Man(b1-4)GlcNAc(b1-4)GlcNAc
Method in brief: as §1

[10] = target: Neu5Ac(a2-3)Gal(b1-4)GlcNAc(b1-3)Gal(b1-4)GlcNAc(b1-3)Gal(b1-4)GlcNAc(b1-2)Man(a1-3)[Neu5Ac(a2-3)Gal(b1-4)GlcNAc(b1-3)Gal(b1-4)GlcNAc(b1-3)Gal(b1-4)GlcNAc(b1-2)Man(a1-6)]GalNAc
Method in brief: as §1

[11] = target: Neu5Ac(a2-3)Gal(b1-4)GlcNAc(b1-3)Gal(b1-4)GlcNAc(b1-3)[Neu5Ac(a2-3)Gal(b1-4)GlcNAc(b1-3)Gal(b1-4)GlcNAc(b1-6)]GalNAc
Method in brief: as §1

[12] = target: Neu5Ac(a2-3)Gal(b1-4)[Fuc(a1-3)]GlcNAc(b1-2)Man
Method in brief: as §1

[13] = target: Neu5Ac(a2-3)Gal(b1-4)[Fuc(a1-3)]GlcNAc(b1-3)GalNAc
Method in brief: as §1

[14] = target: Neu5Ac(a2-3)[GalNAc(b1-4)]Gal(b1-4)Glc
Method in brief: as §1

[15] = target: Neu5Ac(a2-6)Gal
Method in brief: as §1

[16] = target: Neu5Ac(a2-6)Gal(b1-4)GlcNAc(b1-2)Man
Method in brief: as §1

[17] = target: Neu5Ac(a2-6)Gal(b1-4)GlcNAc(b1-2)Man(a1-3)Man(b1-4)GlcNAc(b1-4)GlcNAc
Method in brief: as §1

[18] = target: Neu5Ac(a2-6)Gal(b1-4)GlcNAc(b1-2)Man(a1-6)[GlcNAc(b1-2)Man(a1-3)]Man(b1-4)GlcNAc(b1-4)GlcNAc
Method in brief: as §1

[19] = target: Neu5Ac(a2-6)Gal(b1-4)GlcNAc(b1-3)Gal(b1-3)GlcNAc
Method in brief: as §1

[20] = target: Neu5Ac(a2-6)Gal(b1-4)GlcNAc(b1-3)Gal(b1-4)GlcNAc(b1-3)Gal(b1-4)GlcNAc(b1-2)Man(a1-3)[Neu5Ac(a2-6)Gal(b1-4)GlcNAc(b1-3)Gal(b1-4)GlcNAc(b1-3)Gal(b1-4)GlcNAc(b1-2)Man(a1-6)]GalNAc
Method in brief: as §1

[21] = target: Neu5Ac(a2-6)Gal(b1-4)GlcNAc(b1-3)Gal(b1-4)GlcNAc(b1-3)[Neu5Ac(a2-6)Gal(b1-4)GlcNAc(b1-3)Gal(b1-4)GlcNAc(b1-6)]GalNAc
Method in brief: as §1

[22] = target: Neu5Ac(a2-8)Neu5Ac
Method in brief: as §1

[23] = target: Neu5Ac(a2-8)Neu5Ac(a2-3)[GalNAc(b1-4)]Gal(b1-4)Glc
Method in brief: as §1

[24] = target: Neu5Ac9Ac(a2-3)Gal(b1-4)GlcNAc
Method in brief: as §1

[25] = target: Neu5Gc(a2-6)GalNAc
Method in brief: as §1

[26] = target: Neu5Gc(b2-6)Gal(b1-4)GlcNAc
Method in brief: as §1

[27] = target: Fuc(a1-2)Gal(b1-4)GlcNAc
Method in brief: as §1

[28] = target: Fuc(a1-2)[Gal(a1-3)]Gal
Method in brief: as §1

[29] = target: Fuc(b1-3)GlcNAc
Method in brief: as §1

[30] = target: Gal(a1-3)[Gal(a1-4)]Gal(b1-4)GlcNAc
Method in brief: as §1

[31] = target: Gal(b1-3)[Neu5Ac(a2-6)]GalNAc
Method in brief: as §1

[32] = target: Gal(b1-4)GlcNAc(b1-3)Gal(b1-4)GlcNAc
Method in brief: as §1

[33] = target: GlcNAc(b1-3)Gal
Method in brief: as §1

[34] = target: GlcNAc(b1-3)Gal(b1-4)Glc
Method in brief: as §1

[35] = target: GlcNAc(b1-3)[GlcNAc(b1-6)]Gal(b1-4)GlcNAc
Method in brief: as §1

[36] = target: GlcNAc(b1-3)[GlcNAc(b1-6)]GalNAc
Method in brief: as §1

[37] = target: GlcNAc(b1-4)[GlcNAc(b1-6)]GalNAc
Method in brief: as §1

[38] = target: Neu5Ac(a2-3)Gal(b1-3)GalNAc(b1-3)Gal(a1-4)Gal(b1-4)Glc
Method in brief: as §1

[39] = target: Neu5Ac(a2-3)Gal(b1-3)GalNAc(b1-3)Gal(b1-4)GlcNAc
Method in brief: as §1

[40] = target: Neu5Ac(a2-3)Gal(b1-4)GlcNAc
Method in brief: as §1

[41] = target: Neu5Ac(a2-3)GalNAc
Method in brief: as §1

B1: HA-00510 (Pseudomonas aeruginosa), Q02V39_PSEAB (protein)
chain: GVPIVNIATPNGAGLSNNHFRDYNVGANGLILNNATGKTQGTQLGGIILGNPNLKGQAAQVILNQVTGGNRSTLAGYTEVAGQSARVIVANPHGITCQGCGFINTPRATLTTGKPIMDGQRLERFQVDGGDIVVEGAELNVGNLEQFDLITRSAKLNAKLYAKNLNIVTGRNDVQADSLQATPRAADGSEKPQLAIDSSALGGMYAGAIRLVGTEQGVGVKLAGDMAASGGDIRIDASGKLSLAQASSQGDLKIAAQAVELNGKTYAGGSAEIRSAEELVNRQS
**Q.** Which “glycan array binding signal (z-score)” value [1] does the source give for B1 here?
**A.** Its value is 0.345.

**Q.** And the “glycan array binding signal (z-score)” value [2]?
**A.** The value was -0.045.

**Q.** And the “glycan array binding signal (z-score)” value [3]?
**A.** The value was -0.534.

**Q.** What about the “glycan array binding signal (z-score)” value [4] of the same binder?
**A.** The value was -0.502.

**Q.** What about the “glycan array binding signal (z-score)” value [5] of the same binder?
**A.** The value was 0.112.

**Q.** And the “glycan array binding signal (z-score)” value [6]?
**A.** The value was -0.852.

**Q.** What about the “glycan array binding signal (z-score)” value [7] of the same binder?
**A.** Its value is 1.18.

**Q.** And the “glycan array binding signal (z-score)” value [8]?
**A.** Its value is 0.601.

**Q.** What about the “glycan array binding signal (z-score)” value [9] of the same binder?
**A.** Its value is 0.048.

**Q.** What about the “glycan array binding signal (z-score)” value [10] of the same binder?
**A.** The value was 3.77.

**Q.** And the “glycan array binding signal (z-score)” value [11]?
**A.** Its value is -0.447.

**Q.** What about the “glycan array binding signal (z-score)” value [12] of the same binder?
**A.** Its value is -1.16.

**Q.** And the “glycan array binding signal (z-score)” value [13]?
**A.** Its value is 2.86.

**Q.** And the “glycan array binding signal (z-score)” value [14]?
**A.** Its value is -0.269.

**Q.** What about the “glycan array binding signal (z-score)” value [15] of the same binder?
**A.** Its value is 0.437.

**Q.** And the “glycan array binding signal (z-score)” value [16]?
**A.** The value was 2.52.

**Q.** And the “glycan array binding signal (z-score)” value [17]?
**A.** The value was -0.14.

**Q.** And the “glycan array binding signal (z-score)” value [18]?
**A.** The value was -0.425.

**Q.** And the “glycan array binding signal (z-score)” value [19]?
**A.** Its value is 2.34.

**Q.** What about the “glycan array binding signal (z-score)” value [20] of the same binder?
**A.** The value was 3.69.

**Q.** What about the “glycan array binding signal (z-score)” value [21] of the same binder?
**A.** The value was 2.75.

**Q.** What about the “glycan array binding signal (z-score)” value [22] of the same binder?
**A.** Its value is 0.611.

**Q.** What about the “glycan array binding signal (z-score)” value [23] of the same binder?
**A.** Its value is -0.094.

**Q.** And the “glycan array binding signal (z-score)” value [24]?
**A.** Its value is 0.419.

**Q.** What about the “glycan array binding signal (z-score)” value [25] of the same binder?
**A.** The value was -0.059.

**Q.** What about the “glycan array binding signal (z-score)” value [26] of the same binder?
**A.** Its value is -0.019.

B2: F17dG (Escherichia coli), Q47199 (protein)
chain: MTNFYKVFLAVFILVCCNISQAAVSFIGSTENDVGPSPGSYSRTHAMDNLPFVYNTGNNIGYQNANVWRISKGFCVGLDGKVDLPVVGSLDGQSIYGLTEEVGLLIWMGDTNYSRGTAMSGNSWENVFSGWCVGANTASTQGLSVRVTPVILKRNSSARYSVQKTSIGSIRMRPYNGSSAGSVQTTVNFSLNPFTLNDTVTSCRLLTPSAVNVSLAAISAGQLPSSGDEVVAGTTSLKLQCDAGVTVWATLTDATTPSNRSDILTLTGASTATGVGLRIYKNTDSTPLKFGPDSPVKGNENQWQLSTGTETSPSVRLYVKYVNTGEGINPGTVNGISTFTFSYQ
**Q.** For B2, which “glycan array binding signal (z-score)” value [27] is on record?
**A.** The value was -0.185.

**Q.** What about the “glycan array binding signal (z-score)” value [28] of the same binder?
**A.** Its value is -0.276.

**Q.** What about the “glycan array binding signal (z-score)” value [29] of the same binder?
**A.** The value was -0.225.

**Q.** What about the “glycan array binding signal (z-score)” value [30] of the same binder?
**A.** Its value is -0.399.

**Q.** What about the “glycan array binding signal (z-score)” value [31] of the same binder?
**A.** The value was -0.194.

**Q.** And the “glycan array binding signal (z-score)” value [32]?
**A.** Its value is -0.287.

**Q.** And the “glycan array binding signal (z-score)” value [33]?
**A.** The value was 4.56.

**Q.** And the “glycan array binding signal (z-score)” value [34]?
**A.** Its value is 5.88.

**Q.** What about the “glycan array binding signal (z-score)” value [35] of the same binder?
**A.** The value was 5.46.

**Q.** And the “glycan array binding signal (z-score)” value [36]?
**A.** The value was 6.17.

**Q.** What about the “glycan array binding signal (z-score)” value [37] of the same binder?
**A.** The value was -0.009.

**Q.** And the “glycan array binding signal (z-score)” value [38]?
**A.** Its value is -0.399.

**Q.** And the “glycan array binding signal (z-score)” value [39]?
**A.** The value was -0.204.

**Q.** What about the “glycan array binding signal (z-score)” value [40] of the same binder?
**A.** The value was -0.354.

**Q.** And the “glycan array binding signal (z-score)” value [41]?
**A.** Its value is -0.327.
